Laboratory results from PubChem BioAssay AID1159580 (chemical genetic matrix, 2015).
About 2,000 (36%) of roughly 5,500 compounds were called active. About 18% were inconclusive and are not listed. No stated cut-off is given here; in the data, active means normalized growth mostly below about 0.91 (no sharp cut-off); inconclusive means no clear call, values can overlap the other calls; inactive means mostly above about 0.92. The list shows a part of the results.

Assay: chemical genetic growth profiling, strain panel (AID 1159580);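 further: tested at 20 µM; growth read once vehicle control cultures reached saturation at 30 °C; 1 = growth at the plate median or of vehicle wells; lower values mean less growth of the strain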
Conditions: S. cerevisiae deletion strains, growth OD

Measured: normalized growth

CCCc1cc(OC)c2c(c1)OCO2
inactive: locus YAL021C, strain ccr4, hits give low values 1.04 | locus YAL026C, strain drs2, hits give low values 0.988 | locus YAL030W, strain snc1, hits give low values 0.999 | locus YBL061C, strain skt5, hits give low values 0.993 | locus YBR009C, strain hhf1, hits give low values 0.988 | locus YBR023C, strain chs3, hits give low values 0.991 | locus YBR171W, strain sec66, hits give low values 0.973 | locus YBR231C, strain swc5, hits give low values 1.01 | locus YBR279W, strain paf1, hits give low values 1 | locus YCL011C, strain gbp2, hits give low values 0.999 | locus YCL016C, strain dcc1, hits give low values 0.98 | locus YCL069W, strain vba3, hits give low values 0.996 | locus YCR088W, strain abp1, hits give low values 0.985 | locus YDL005C, strain med2, hits give low values 0.975 | locus YDL040C, strain nat1, hits give low values 0.978 | locus YDR001C, strain nth1, hits give low values 0.987 | locus YDR069C, strain doa4, hits give low values 0.994 | locus YDR137W, strain rgp1, hits give low values 0.94 | locus YDR159W, strain sac3, hits give low values 0.943 | locus YDR195W, strain ref2 0.974 | locus YDR297W, strain sur2, hits give low values 0.995 | locus YDR334W, strain swr1, hits give low values 1.01 | locus YDR335W, strain msn5, hits give low values 0.988 | locus YDR392W, strain spt3, hits give low values 0.952 | locus YEL003W, strain gim4, hits give low values 0.994 | locus YEL037C, strain rad23, hits give low values 0.998 | locus YEL061C, strain CIN8 (second series), hits give low values 0.979 | locus YER015W, strain faa2, hits give low values 0.989 | locus YER016W, strain bim1, hits give low values 0.977 | locus YER111C, strain swi4, hits give low values 0.976 | locus YER155C, strain BEM2 (second series), hits give low values 0.928 | locus YFR010W, strain ubp6, hits give low values 0.999 | locus YGL167C, strain pmr1, hits give low values 0.983 | locus YGL173C, strain kem1, hits give low values 0.987 | locus YGL227W, strain vid30, hits give low values 0.974 | locus YGL240W, strain doc1, hits give low values 1 | locus YGL253W, strain hxk2, hits give low values 0.995 | locus YHR013C, strain ard1, hits give low values 1.11 | locus YHR027C, strain rpn1, hits give low values 0.982 | locus YHR030C, strain SLT2, hits give low values 0.944 | locus YHR079C, strain IRE1, hits give low values 0.946 | locus YHR142W, strain chs7, hits give low values 0.974 | locus YJL092W, strain hpr5, hits give low values 0.985 | locus YJL095W, strain BCK1 (second series), hits give low values 1 | locus YJL095W, strain BCK1, hits give low values 1.02 | locus YJL115W, strain asf1, hits give low values 0.98 | locus YJL129C, strain trk1, hits give low values 0.992 | locus YJL154C, strain vps35, hits give low values 0.994 | locus YJL164C, strain tpk1, hits give low values 1 | locus YJL166W, strain qcr8, hits give low values 0.985 | locus YJL187C, strain SWE1, hits give low values 1 | locus YJR066W, strain TOR1, hits give low values 0.937 | locus YKL160W, strain elf1, hits give low values 0.983 | locus YKR026C, strain gcn3, hits give low values 0.971 | locus YKR091W, strain srl3, hits give low values 0.984 | locus YLL001W, strain dnm1, hits give low values 0.999 | locus YLL026W, hits give low values 0.992 | locus YLL041C, strain sdh2, hits give low values 0.997 | locus YLR027C, strain aat2, hits give low values 0.984 | locus YLR113W, strain HOG1, hits give low values 1.04 | locus YLR221C, strain rsa3, hits give low values 0.989 | locus YLR258W, strain gsy2, hits give low values 0.998 | locus YLR262C, strain YPT6 (second series), hits give low values 0.927 | locus YLR320W, strain mms22, hits give low values 1 | locus YLR342W, strain FKS1, hits give low values 0.977 | locus YLR357W, strain rsc2, hits give low values 0.974 | locus YLR370C, strain arc18, hits give low values 0.984 | locus YLR384C, strain iki3, hits give low values 0.995 | locus YML120C, strain ndi1, hits give low values 0.987 | locus YMR058W, strain fet3, hits give low values 1.02 | locus YMR125W, strain sto1, hits give low values 0.971 | locus YMR129W, hits give low values 0.975 | locus YMR205C, strain PFK2, hits give low values 0.98 | locus YMR231W, strain pep5, hits give low values 1 | locus YNL071W, strain lat1, hits give low values 0.998 | locus YNL183C, strain NPR1, hits give low values 1.01 | locus YNL209W, strain ssb2, hits give low values 0.967 | locus YNL248C, strain rpa49, hits give low values 0.989 | locus YNL322C, strain KRE1 (second series), hits give low values 0.976 | locus YNR049C, strain mso1, hits give low values 0.992 | locus YOR001W, strain rrp6, hits give low values 0.999 | locus YOR070C, strain gyp1, hits give low values 0.997 | locus YOR080W, strain dia2, hits give low values 0.966 | locus YOR083W, strain WHI5, hits give low values 0.938 | locus YOR106W, strain vam3, hits give low values 0.976 | locus YOR231W, strain MKK1, hits give low values 0.957 | locus YOR265W, strain rbl2, hits give low values 0.981 | locus YOR270C, strain vph1, hits give low values 1 | locus YOR290C, strain snf2, hits give low values 0.995 | locus YPL051W, strain arl3, hits give low values 0.991 | locus YPL078C, strain atp4, hits give low values 0.981 | locus YPL106C, strain sse1, hits give low values 0.976 | locus YPL240C, strain hsp82, hits give low values 0.974 | locus YPL256C, strain CLN2, hits give low values 0.953
